Assay results taken from PubChem BioAssay AID624255 (Broad Institute, 2012).
Several values for one entry are separate records, joined by “and”; a condition that tells them apart may be missing. Equal entries are not always repeated. The whole screen tested about 77,000 compounds, of which about 4,600 (6%) were called active. Roughly 1% stayed inconclusive and do not appear here. This excerpt belongs to a sample that is enriched for actives. A number with no mark means an inactive call.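 Rule for the calls: active = mean inhibition above about 93%, with at least 55% of replicates each passing it (limit read from the data, passing the limit was not always enough); inconclusive = only one of those two conditions holds; inactive = neither condition holds.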

Test: growth inhibition of T. cruzi in host fibroblasts – cell-based, beta-gal Tulahuen parasites, NIH3T3 host, luminescence, primary screen (AID 624255)
Details: T. cruzi beta-gal in NIH3T3, GalScreen luminescence, 90 h; at 8.34 µM; hits give high values

Going from C/C=C/c1ccc([C@H]2[C@@H](CO)N[C@@H]2CN(CC)C(=O)CN2CCOCC2)cc1 to CCCC#Cc1ccc([C@H]2[C@@H](CO)N3CCCCN(S(=O)(=O)CC)C[C@H]23)cc1, the inhibition rises from -25.4% to 65.9%.

Going from CCS(=O)(=O)Nc1ccc2c(c1)C(=O)N(C)[C@@H]1CC[C@@H](CC(=O)N3CCCCC3)O[C@H]1CO2 to CNC(=O)C[C@H]1CC[C@@H]2[C@H](COc3ccc(NC(=O)C(C)C)cc3C(=O)N2C)O1, the inhibition falls from 54.2% to -65%.

First: CO[C@@H]1CN(C)C(=O)c2cc(NC(=O)C3CCC3)ccc2OC[C@H](C)N(Cc2nccs2)C[C@H]1C
Second: COCC(=O)Nc1ccc2c(c1)C(=O)N(C)C[C@@H](OC)[C@H](C)CN(C(=O)CC1CC1)[C@H](C)CO2
The inhibition of the first is lower: -2.54% for the first, 34.9% for the second.

Going from Cc1noc(C)c1S(=O)(=O)Nc1ccc2c(c1)C(=O)N([C@@H](C)CO)C[C@@H](C)[C@@H](CN(C)S(=O)(=O)c1ccccc1)OCCCC[C@H](C)O2 to Cc1ccc(S(=O)(=O)N(C)C[C@H]2OCCCC[C@H](C)Oc3ccc(NS(=O)(=O)c4c(C)noc4C)cc3C(=O)N([C@H](C)CO)C[C@@H]2C)cc1, the inhibition falls from -37.4% to -43.8%.

Compared with COc1ccc(S(=O)(=O)Nc2ccc3c(c2)C(=O)N([C@@H](C)CO)C[C@H](C)[C@@H](CN(C)S(=O)(=O)c2ccc(F)cc2)OCCCC[C@H](C)O3)cc1, COc1ccc(S(=O)(=O)Nc2ccc3c(c2)C(=O)N([C@@H](C)CO)C[C@H](C)[C@H](CN(C)S(=O)(=O)c2ccc(F)cc2)OCCCC[C@@H](C)O3)cc1 is higher in inhibition: 85% for the first, 94.5% for the second.

Compared with Cc1ccc(S(=O)(=O)Nc2ccc3c(c2)CC(=O)N([C@H](C)CO)C[C@@H](C)[C@H](CN(C)S(=O)(=O)c2c(C)noc2C)O3)cc1, Cc1ccc(S(=O)(=O)N(C)C[C@H]2OCCCC[C@@H](C)Oc3ccc(NS(C)(=O)=O)cc3C(=O)N([C@H](C)CO)C[C@@H]2C)cc1 is higher in inhibition: -10.8% for the first, -8.39% for the second.

Going from COc1ccc(S(=O)(=O)Nc2ccc3c(c2)C(=O)N([C@H](C)CO)C[C@H](C)[C@@H](CN(C)S(C)(=O)=O)OCCCC[C@@H](C)O3)cc1 to C[C@@H]1CCCCO[C@@H](CN(C)S(C)(=O)=O)[C@H](C)CN([C@@H](C)CO)C(=O)c2cc(NS(=O)(=O)c3ccc(F)cc3)ccc2O1, the inhibition falls from 50.1% to -87.8%.

Compared with C[C@@H]1CN([C@H](C)CO)C(=O)Cc2cc(N(C)C)ccc2O[C@H]1CN(C)S(C)(=O)=O, C[C@H](CO)N1C[C@H](C)[C@H](CN(C)C(=O)NC2CCCCC2)Oc2ccc(NC(=O)CCCN(C)C)cc2CC1=O is higher in inhibition: -46% for the first, 25.8% for the second.

Going from COC(=O)C[C@@H]1CC[C@H]2[C@H](COc3ccc(NC(=O)c4cccs4)cc3C(=O)N2C)O1 to CNC(=O)C[C@H]1CC[C@H]2[C@@H](COc3ccc(NC(=O)c4cccc(OC)c4)cc3C(=O)N2C)O1, the inhibition rises from 2.22% to 3.49%.

Going from C[C@H]1CCCCO[C@@H](CN(C)Cc2ccc3c(c2)OCO3)[C@@H](C)CN([C@@H](C)CO)C(=O)c2cc(NC(=O)Nc3ccc(F)cc3)ccc2O1 to C[C@H](CO)N1C[C@H](C)[C@@H](CN(C)C(=O)Nc2ccc3c(c2)OCO3)OCCCC[C@H](C)Oc2ccc(NC(=O)Nc3ccc(F)cc3)cc2C1=O, the inhibition falls from 77.3% to -31.4%.

Compared with CN1c2ccc(-c3ccc(C#N)cc3)cc2[C@@H]2[C@@H](CCN2C(=O)C2CCCCC2)[C@H]1CO, COc1cccc(-c2ccc3c(c2)[C@@H]2[C@@H](CCN2S(=O)(=O)C2=NC(C)C=N2)[C@@H](CO)N3C)c1 (stereo partly specified) is lower in inhibition: 50.3% for the first, 6.92% for the second.

Going from O=C(NCC1CC1)[C@@H]1[C@@H](CO)[C@@H]2Cn3c(ccc(-c4ccncc4)c3=O)[C@H]1N2Cc1nccs1 to O=C(NC1CCC1)[C@H]1[C@H](CO)[C@H]2Cn3c(ccc(C4=CCCCC4)c3=O)[C@@H]1N2CC1CC1, the inhibition falls from 32.5% to -4.56%.

Compared with COc1ccccc1-c1ccc2c(c1)[C@H]1[C@H](CCN1S(=O)(=O)c1ccccc1)[C@@H](CO)N2, O=S(=O)(c1ccccc1)N1CCCCN2[C@H](C1)[C@H](c1ccc(-c3ccccc3)cc1)[C@@H]2CO is higher in inhibition: 77.3% for the first, 94.7% for the second.

Compared with CC(=O)Nc1ccc2c(c1)C(=O)N(C)[C@H]1CC[C@H](CC(=O)NCc3ccccc3Cl)O[C@H]1CO2, CO[C@H]1CN(C)C(=O)c2cc(NC(=O)Nc3cccc(F)c3)ccc2OC[C@H](C)N(C(C)=O)C[C@H]1C is higher in inhibition: -40.6% for the first, 26.3% for the second.

Compared with CNC[C@H]1OCCCC[C@@H](C)Oc2ccc(NC(=O)Nc3ccc(C(F)(F)F)cc3)cc2C(=O)N([C@H](C)CO)C[C@H]1C, C[C@@H]1CCCCO[C@@H](CN(C)S(=O)(=O)c2ccc(F)cc2)[C@@H](C)CN([C@@H](C)CO)C(=O)c2cc(NC(=O)Nc3ccc(F)cc3)ccc2O1 is lower in inhibition: 69.3% for the first, 55.8% for the second.

Compared with COc1ccccc1S(=O)(=O)Nc1ccc2c(c1)C(=O)N(C)C[C@H](OC)[C@H](C)CN[C@H](C)CO2, COc1ccc(S(=O)(=O)N(C)C[C@@H]2OCCCC[C@@H](C)Oc3ccc(NS(=O)(=O)c4ccccc4)cc3C(=O)N([C@@H](C)CO)C[C@H]2C)cc1 is higher in inhibition: 9.95% for the first, 71.3% for the second.

Going from O=C([C@H]1N[C@H]2c3ccc(-c4ccccc4)c(=O)n3C[C@H]2[C@@H]1CO)N1CCOCC1 to OC[C@H]1[C@H](c2ccc(-c3cccnc3)cc2)[C@H]2CN(Cc3ccccn3)CCCCN21, the inhibition rises from -8.75% to 79.7%.

First: C[C@@H]1CCCCO[C@H](CN(C)S(=O)(=O)c2ccccc2)[C@@H](C)CN([C@@H](C)CO)C(=O)c2cc(NS(=O)(=O)c3ccccc3)ccc2O1
Second: Cc1ccc(S(=O)(=O)Nc2ccc3c(c2)C(=O)N([C@H](C)CO)C[C@@H](C)[C@H](CN(C)S(=O)(=O)c2ccc(C)cc2)OCCCC[C@@H](C)O3)cc1
The inhibition of the first is lower: 78.8% for the first, 89.1% for the second.

Going from COc1ccc(S(=O)(=O)Nc2ccc3c(c2)C(=O)N([C@H](C)CO)C[C@@H](C)[C@H](CN(C)S(=O)(=O)c2ccc(Cl)cc2)OCCCC[C@@H](C)O3)cc1 to C[C@H](CO)N1C[C@H](C)[C@@H](CN(C)C(=O)CCC(F)(F)F)OCCCC[C@H](C)Oc2ccc(NC(=O)C3CCCCC3)cc2C1=O, the inhibition falls from 87% to 39.7%.

Going from CN1CCCCN2[C@H](CO)[C@H](c3ccc(-c4ccc(F)cc4)cc3)[C@@H]2C1 to Cc1cccc(-c2ccc([C@H]3[C@H](CO)N4CCCCN(S(=O)(=O)c5cn(C)cn5)C[C@@H]34)cc2)c1, the inhibition rises from 14.5% to 41.5%.

Going from CCCC#Cc1ccc([C@H]2[C@@H](CO)N3CCCCN(S(=O)(=O)Cc4ccccc4)C[C@H]23)cc1 to COc1cccc(-c2ccc([C@H]3[C@H](CO)N4CCCCN(S(=O)(=O)c5cccs5)C[C@@H]34)cc2)c1, the inhibition rises from 54.7% to 91.7%.

First: COCc1cn(CC[C@H]2CC[C@H](NC(=O)Nc3ccc4c(c3)OCO4)[C@@H](CO)O2)nn1
Second: O=C(C[C@H]1C=C[C@H](NC(=O)C2CCOCC2)[C@@H](CO)O1)NCC1CC1
The inhibition of the first is higher: -12.8% for the first, -20.7% for the second.

For COc1ccc(S(=O)(=O)N(C)C[C@H]2OCCCC[C@H](C)Oc3ccc(NS(=O)(=O)c4ccc(F)cc4)cc3C(=O)N([C@@H](C)CO)C[C@@H]2C)cc1, the inhibition was 108% (active).
In the case of Cc1noc(C)c1S(=O)(=O)N(C)C[C@H]1Oc2ccc(N(C)C)cc2CC(=O)N([C@H](C)CO)C[C@@H]1C, the inhibition is reported as 97.3% (active).
With Cc1noc(C)c1S(=O)(=O)Nc1ccc2c(c1)C(=O)N([C@@H](C)CO)C[C@@H](C)[C@H](CN(C)S(=O)(=O)c1ccc(Cl)cc1)OCCCC[C@H](C)O2 the inhibition was 96.3% (active).
With COc1ccc(S(=O)(=O)Nc2ccc3c(c2)C(=O)N([C@H](C)CO)C[C@@H](C)[C@@H](CN(C)CC2CCCCC2)OCCCC[C@@H](C)O3)cc1 the inhibition was 110% (active).
For COc1ccc(S(=O)(=O)Nc2ccc3c(c2)C(=O)N([C@H](C)CO)C[C@H](C)[C@@H](CN(C)C)OCCCC[C@H](C)O3)cc1, the inhibition was 17.4% and 81.8%.
In the case of Cc1ccc(S(=O)(=O)N(C)C[C@@H]2OCCCC[C@@H](C)Oc3ccc(NS(=O)(=O)c4ccc(F)cc4)cc3C(=O)N([C@H](C)CO)C[C@H]2C)cc1, the inhibition is reported as 110% (active).
For C[C@H](CO)N1C[C@H](C)[C@H](CN(C)S(=O)(=O)c2ccc(F)cc2)OCCCC[C@H](C)Oc2ccc(NS(=O)(=O)c3ccc(Cl)cc3)cc2C1=O, the inhibition was 97.6% (active).
With C[C@@H]1CCCCO[C@H](CN(C)S(=O)(=O)c2ccc(F)cc2)[C@H](C)CN([C@@H](C)CO)C(=O)c2cc(NS(=O)(=O)c3ccccc3)ccc2O1 the inhibition was 112% (active).
With Cc1cccc(-c2ccc([C@@H]3[C@@H](CO)N4CCCCN(S(=O)(=O)c5cccs5)C[C@H]34)cc2)c1 the inhibition was 118% (active).
With O=S(=O)(Cc1ccccc1)N1CCCCN2[C@@H](CO)[C@@H](c3ccc(-c4ccc(F)cc4)cc3)[C@@H]2C1 the inhibition was 98.2% (active).
With CCS(=O)(=O)N1CCCCN2[C@@H](CO)[C@@H](c3ccc(-c4ccccc4)cc3)[C@@H]2C1 the inhibition was 93.7% (active).
For O=S(=O)(Cc1ccccc1)N1CCCCN2[C@@H](CO)[C@H](c3ccc(-c4cccnc4)cc3)[C@@H]2C1, the inhibition was 106% (active).
